Values without a mark were called inactive. No rule for the calls is given here.
Target: Pantothenate synthetase (Mycobacterium tuberculosis (strain ATCC 25618 / H37Rv)) (UniProt P9WIL5)
Experiment: Coupled enzyme confirmation of inhibitors against recombinant Mtb PanC (AID 375);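 also: 0% = full reaction with vehicle and 100% = no enzyme background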
Conditions: coupled enzyme assay; at 10 µM, hits give high values

Chain of Pantothenate synthetase (Mycobacterium tuberculosis (strain ATCC 25618 / H37Rv)) (P9WIL5 whole entry, looked up): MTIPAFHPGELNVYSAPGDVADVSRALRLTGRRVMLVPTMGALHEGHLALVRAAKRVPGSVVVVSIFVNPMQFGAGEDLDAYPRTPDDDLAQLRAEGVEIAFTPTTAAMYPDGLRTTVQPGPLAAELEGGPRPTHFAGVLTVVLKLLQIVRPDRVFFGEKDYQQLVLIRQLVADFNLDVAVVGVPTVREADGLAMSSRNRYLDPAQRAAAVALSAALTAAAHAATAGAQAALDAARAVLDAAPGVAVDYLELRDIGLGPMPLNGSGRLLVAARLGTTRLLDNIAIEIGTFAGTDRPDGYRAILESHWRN

SMILES | inhibition
CCN(CC)S(=O)(=O)c1ccc2c(c1)nc(SCn1nnc3ccccc3c1=O)n2CC | 0%
Cc1cccc(N=C2NC(=O)CS2)c1C | 0%
CCc1nc(SCC(=O)NCc2ccco2)c2c3c(sc2n1)CCCC3 | 4%
CCc1ccc2[nH]c(=O)c(C(c3nnnn3CC3CCCO3)N3CCCc4ccccc43)cc2c1 (stereo not given) | 0%
O=C(CSc1nnc(NC(=O)C2CCC2)s1)NC1CC1 | 0%
COc1cccc(CNC(=O)CCS(=O)(=O)c2cccc3nsnc23)c1 | 6%
CCN(CC(=O)Nc1ccc2c(c1)CCC2)Cc1nc2ccccc2c(=O)[nH]1 | 4%
COCCNC(=O)CN1CCC(NC(=O)Nc2ccc(C(F)(F)F)cc2)CC1 | 4%
CSCCC(NS(=O)(=O)c1ccc2c(c1)oc(=O)n2C)C(=O)NC1CCCCC1 (stereo not given) | 0%
O=C(Cn1cnc2c(oc3ccccc32)c1=O)N1CCN(c2ccccc2)CC1 | 1%
O=C(Nc1ccc2c(c1)OCO2)OCc1ccccc1 | 0%
COc1ccc(C2=NOC(C(=O)Nc3cc(Br)ccc3O)C2)cc1OC (stereo not given) | 3%
O=C1NC(=O)C2(CCC(C(=O)O)C2)N1 (stereo not given) | 11%
COc1ccc(C(CNC(=O)c2ccc(OCC3CCCO3)cc2)N2CCOCC2)cc1 (stereo not given) | 0%
CN/C=C1\C(=O)C(C)(C)Oc2ccc3ccc(=O)oc3c21 | 9%
CC[C@H]1OC(=O)C[C@@H](O)[C@H](C)[C@@H](O[C@@H]2O[C@H](C)C[C@H](N(C)C)[C@H]2O)[C@@H](CC=O)C[C@@H](C)C(=O)C=C[C@]2(C)O[C@H]2[C@@H]1C | 0%
Cc1ccccc1CS(=O)(=O)CCC(=O)N1CCN(c2ccc(N3CCOCC3)nn2)CC1 | 9%
Cc1cccc(NC(=O)CCn2ccnc2C)c1 | 0%
CCCN1CCN(C(=O)Cn2cccc2C(=O)c2ccccc2)CC1 | 0%
CCOC(=O)N1CCN(C(=O)c2ccc3nc4cc(Cl)ccc4c(=O)n3c2)CC1 | 8%

SMILES | inhibition
CC(=O)N1C(=O)C2(Nc3ccccc3N2)c2ccccc21 | 1%
CCOC(=O)N1CCN(CCC(=O)c2ccc(Cl)cc2)CC1 | 2%
COc1ccc(OC)c(NC(=O)CCNS(=O)(=O)c2cccs2)c1 | 0%
CC(C)(C)NCc1cc2ccccc2[nH]c1=O | 0%
CC1(C)Cc2c(c(N3CCOCC3)nc3sc(C#N)c(N)c23)CS1 | 0%
COc1cc(C(=O)NCCc2ccc3c(c2)OCCO3)ccc1OCC(=O)N1CCOCC1 | 2%
COc1cccc(NC(=O)C2C3C=CC4(O3)C2C(=O)N(C(C)C)C4C(=O)NC2CCCCC2C)c1 (stereo not given) | 2%
Cc1cccc(NC(=O)CSc2nnc(-c3ccccc3C)o2)c1 | 0%
O=C(NCc1cccnc1)C1c2ccccc2C(=O)N1Cc1ccco1 (stereo not given) | 1%
CCN(CC)CCn1c2ccccc2c2nc(C)sc21 | 1%
Cc1cc(C2C(C#N)=C(N)SC(N)=C2C#N)c(C)s1 | 0%
Cc1c(C#N)c2ncnc(-c3ccccc3)c2n1-c1ccccc1 | 0%
c1ccc(CNc2ccc3c(c2)ncn3C2CCCCC2)nc1 | 0%
Cc1ccc(-c2nn(-c3ccccc3)cc2/C=C(\C#N)c2cccc(C#N)c2)o1 | 0%
CCN(CC)S(=O)(=O)c1ccc(NC(=O)Cn2cnc3ccccc3c2=O)cc1 | 0%
COc1ccc2c(c1)OC(O)(C(F)F)CC2=O (stereo not given) | 0%
COc1ccc(-n2c(SCC(=O)N3CCCCC3C)nnc2-c2cccnc2)cc1 (stereo not given) | 0%
Cc1cn(C2CC3OCC3O2)c(=O)[nH]c1=O (stereo not given) | 0%
O=C(COc1ncnc2ccccc12)NCc1ccc2c(c1)OCO2 | 0%
CCN1CCN(Cc2ccc(NC(=O)Nc3ccc(SC)cc3)cc2)CC1 | 2%

Reference: PubChem BioAssay
